The text below walks through data of PubChem BioAssay (Tox21).

Assay [1] in a line: qHTS assay to test for compound auto fluorescence at 535 nm (green) in HEK293 cells (AID 720680).
The nature of assay [2]: qHTS assay to test for compound auto fluorescence at 460 nm (blue) in HEK293 cell free culture (AID 720681). In a few lines: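 Compounds were added to cell-free DMEM with 10% FBS and fluorescence read directly. The blue channel used 405 nm excitation and 460 nm emission, with triamterene as the reference fluorophore.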
The nature of assay [3]: qHTS assay to test for compound auto fluorescence at 535 nm (green) in HEK293 cell free culture (AID 720682). The procedure, abridged:
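Cell-free medium (DMEM, 10% FBS) receives compound or DMSO by pintool. Plate read directly at Ex 485/Em 535 nm. Signal converted to fluorescein equivalency.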
For orientation: qHTS replaces the single test concentration by a dilution series.

Assay [4] in a line: qHTS assay to test for compound auto fluorescence at 590 nm (red) in HEK293 cell free culture (AID 720683). In a few lines: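 Cell-free wells of DMEM with 10% FBS received compound, and intrinsic fluorescence was read at excitation/emission 540/590 nm. Values expressed as equivalence to Rose Bengal sodium.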
Assay [5] can be described thus: qHTS assay to test for compound auto fluorescence at 590 nm (red) in HepG2 cell free culture (AID 720684). The procedure, abridged: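 Auto fluorescence equivalency versus Rose Bengal sodium, red channel Ex/Em 540/590 nm; compounds in cell-free MEM/10% FBS; DMSO vehicle control.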
Assay [6] can be described thus: qHTS assay to test for compound auto fluorescence at 535 nm (green) in HepG2 cell free culture (AID 720686).
Assay [7] in a line: qHTS assay to test for compound auto fluorescence at 460 nm (blue) in HepG2 cells (AID 720687). The procedure, abridged:
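HepG2 cells in MEM with 10% FBS, attached overnight at 37 C, were exposed to compound or DMSO for 1 hr at 37 C, 5% CO2. Blue fluorescence was read at 405/460 nm, with triamterene as reference fluorophore.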

In assay [8] the target is Glucocorticoid receptor (Homo sapiens) (UniProt P04150). Nature of the assay: qHTS assay to identify small molecule agonists of the glucocorticoid receptor (GR) signaling pathway (AID 720691; active means well fitted activation curve with a large enough effect in the signal ratio in the repeat runs, not every such curve was filed as active; the % refers to the signal ratio). In a few lines:
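Compounds in DMSO, alongside positive controls, were added to GR-bla HeLa reporter cells and incubated 18 h at 37 C; GRE-driven beta-lactamase was detected by fluorescence after 2 h with FRET substrate at room temperature.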

Assay [9] shares this target. Nature of the assay: qHTS assay to identify small molecule antagonists of the glucocorticoid receptor (GR) signaling pathway (AID 720692; active means well fitted inhibition curve with a large enough effect in the signal ratio in the repeat runs, not every such curve was filed as active; the % refers to the signal ratio; further: potency means the concentration at half of the fitted maximal effect). The procedure, abridged:
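In a 1536-well cell format, compounds were added 4 h after seeding GR-bla HeLa cells, together with dexamethasone at 5 nM final; reporter activity was measured by FRET-substrate fluorescence following 18 h at 37 C.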

The nature of assay [10]: qHTS assay to identify small molecule antagonists of the glucocorticoid receptor (GR) signaling pathway - cell viability counter screen (AID 720693). Further: nearly all actives have a fitted effect of over 55% in size. Further: potency means the concentration at half of the fitted maximal effect.
A short description of assay [11]: qHTS assay for identifying genotoxic compounds that show differential cytotoxicity against isogenic chicken DT40 cell lines with known DNA damage response pathways - wild type cell line (AID 743012). Further: nearly all actives have a fitted effect of over 60% in size. Further: potency means the concentration at half of the fitted maximal effect. The procedure, abridged: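 Viability of DNA repair-proficient chicken DT40 cells was assessed by CellTiter-Glo luminescence following 40 h compound exposure at 37 C/5% CO2.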

Assay [12] can be described thus: qHTS assay for identifying genotoxic compounds that show differential cytotoxicity against isogenic chicken DT40 cell lines with known DNA damage response pathways - Rev3 mutant cell line (AID 743014). Further: nearly all actives have a fitted effect of over 55% in size. Further: potency means the concentration at half of the fitted maximal effect.
Assay [13] is described as follows: qHTS assay for identifying genotoxic compounds that show differential cytotoxicity against isogenic chicken DT40 cell lines with known DNA damage response pathways - Rad54/Ku70 mutant cell line (AID 743015). Further: nearly all actives have a fitted effect of over 60% in size. Further: potency means the concentration at half of the fitted maximal effect.
Assay [14] in a line: qHTS assay to identify small molecule antagonists of the androgen receptor (AR) signaling pathway - cell viability counter screen (AID 743033; further: nearly all actives have a fitted effect of over 45% in size; further: potency means the concentration at half of the fitted maximal effect).
A short description of assay [15]: qHTS assay to identify small molecule antagonists of the androgen receptor (AR) signaling pathway using the MDA cell line - cell viability counter screen (AID 743041; further: nearly all actives have a fitted effect of over 45% in size; further: potency means the concentration at half of the fitted maximal effect). The procedure, abridged: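 Compound exposure lasted 16 h at 37C in MDA-kb2 AR-luc cells stimulated with R1881. Protease-based CellTiter-Fluor reagent was applied for the final 30 min and fluorescence measured.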

A short description of assay [16]: qHTS assay to test for compound auto fluorescence at 460 nm (blue) in HepG2 cell free culture (AID 720685). In a few lines: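 Cell-free plates of MEM plus 10% FBS received 23 nL compound or DMSO vehicle; blue-channel (405/460 nm) intensity scored against triamterene as reference fluorophore.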

Several values for one entry are separate records, joined by “and”; a condition that tells them apart may be missing. Equal entries are not always repeated. Records with an inconclusive call do not appear. Some structures have more than one record in an assay (separate samples or runs), and their calls can disagree. Activity calls are given as the source filed them. Unless noted, the call rests on the fitted dose curve; in most records, active means well fitted curve in the direction sought with a large enough effect in the repeat runs; inconclusive means weak or mixed curves; inactive means no such curve, though single readings can be large; an effect the other way counts as inactive or inconclusive.

Sequence of Glucocorticoid receptor (Homo sapiens) (P04150 whole entry, looked up): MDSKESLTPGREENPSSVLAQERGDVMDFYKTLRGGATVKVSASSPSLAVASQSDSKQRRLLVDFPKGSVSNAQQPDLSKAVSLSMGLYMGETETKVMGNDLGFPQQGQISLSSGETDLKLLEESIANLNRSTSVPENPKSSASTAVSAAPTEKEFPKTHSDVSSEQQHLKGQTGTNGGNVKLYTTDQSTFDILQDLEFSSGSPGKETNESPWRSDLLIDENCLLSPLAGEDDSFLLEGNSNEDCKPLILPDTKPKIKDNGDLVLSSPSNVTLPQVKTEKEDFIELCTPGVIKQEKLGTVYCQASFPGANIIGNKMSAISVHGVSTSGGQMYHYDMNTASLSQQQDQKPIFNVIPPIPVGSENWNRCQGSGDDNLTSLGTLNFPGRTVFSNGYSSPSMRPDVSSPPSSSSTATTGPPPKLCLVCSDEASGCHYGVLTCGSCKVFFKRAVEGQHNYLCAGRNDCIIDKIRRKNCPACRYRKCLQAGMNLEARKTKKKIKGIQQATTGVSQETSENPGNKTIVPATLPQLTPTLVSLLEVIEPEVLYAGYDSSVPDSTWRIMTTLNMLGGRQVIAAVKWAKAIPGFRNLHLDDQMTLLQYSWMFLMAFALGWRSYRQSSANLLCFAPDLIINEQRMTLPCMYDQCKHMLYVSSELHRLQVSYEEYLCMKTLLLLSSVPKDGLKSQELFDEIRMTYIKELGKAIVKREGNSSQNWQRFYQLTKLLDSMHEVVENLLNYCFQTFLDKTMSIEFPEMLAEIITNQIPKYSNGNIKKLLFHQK

On to `COc1ccc(CN(CCN(C)C)c2ccccn2)cc1`, for which the Potency entry in assay [1], in [2], in assay [3], in assay [4], in assay [5] and in assay [6] was “inactive” throughout. Besides, the Potency result in [7], in assay [8], in assay [9], in assay [10], in assay [11] and in [12] was “inactive” each time. The Potency result in [13], in assay [14] and in assay [15] was “inactive” each time.

Take `COc1ccc(OC(F)(F)F)cc1CN[C@H]1CCCN[C@H]1c1ccccc1`: the Potency result in assay [1], in assay [2], in assay [3], in [4], in assay [5] and in [16] was “inactive” throughout. In addition, the Potency result in assay [6], in assay [7], in assay [8] and in assay [10] was “inactive” each time. In addition, the Potency in assay [11] is 15.4 µM (active); in assay [12], 30.6 µM (active); in assay [13], 27.3 µM (active); in assay [14], 49 µM (active).

Regarding `COc1ccc(C(Cl)=C(c2ccc(OC)cc2)c2ccc(OC)cc2)cc1`, the Potency result in [1], in [2], in assay [3], in [4], in [5] and in assay [16] was “inactive” throughout. In addition, the Potency result in assay [6], in assay [7], in assay [8], in assay [10], in [14] and in [15] was “inactive” each time. Further, the Potency in [11] is 23.7 µM (active) and 24.3 µM (active); in assay [12], 29.8 µM (active) and 48.3 µM (active) and 27.3 µM (active); in assay [13], 26.6 µM (active) and 60.8 µM (active) and 24.3 µM (active).

As to `Nc1c(N=Nc2ccc(-c3ccc(N=Nc4cc(S(=O)(=O)O)c5ccccc5c4N)cc3)cc2)cc(S(=O)(=O)O)c2ccccc12`, the Potency result in assay [1], in assay [2], in assay [3], in [4], in assay [5] and in assay [6] was “inactive” each time. For the same compound, the Potency result in assay [7], in assay [8], in [10] and in assay [14] was “inactive” each time. The Potency is 21.3 µM (active) in [9]; “inactive and 6.85 µM (active)” in [11]; “inactive and 34.3 µM (active)” in [12]; 54.4 µM (active) in [13]; 26.6 µM (active) and 30.6 µM (active) in [15].

As for `CCCCCCCCCCCC[N+](C)(C)Cc1ccccc1`, the Potency result in assay [1], in assay [2], in assay [3], in [4], in assay [5] and in assay [16] was “inactive” in each case. Further, the Potency entry in assay [6] and in assay [7] was “inactive” each time. For the same compound, the Potency in [10] is 8.49 µM (active) and 19.1 µM (active) and 18.9 µM (active); in [11], 422 nM (active) and 151 nM (active) and 1.05 µM (active); in assay [12], 298 nM (active) and 67.3 nM (active) and 1.05 µM (active); in assay [13], 668 nM (active) and 107 nM (active) and 1.05 µM (active); in [14] it was 21.3 µM (active) and 19.1 µM (active) and 21.2 µM (active); in assay [15] it was 29.8 µM (active) and 23.9 µM (active) and 37.4 µM (active).

For `Cc1cccc(C)c1`, the Potency result in assay [1], in [2], in [3], in assay [4], in assay [5] and in [6] was “inactive” in each case. For the same compound, the Potency result in [7], in assay [8], in assay [9], in [10], in [11] and in [12] was “inactive” each time. In addition, the Potency entry in assay [13], in [14] and in assay [15] was “inactive” each time.

As to `O=c1[nH]cc(F)c(=O)[nH]1`, the Potency result in assay [1], in [2], in [3], in [4], in assay [5] and in assay [6] was “inactive” each time. Also, the Potency result in assay [7], in [8], in assay [9], in [10], in [14] and in assay [15] was “inactive” throughout. Besides, the Potency is 21.1 µM (active) and 27.9 µM (active) in [11]; 50.4 µM (active) and 27.9 µM (active) in assay [12]; 21.1 µM (active) and 40 µM (active) and 17.6 µM (active) in [13].

Turning to `O=C1NC(=O)C(c2ccccc2)(c2ccccc2)N1`, the Potency entry in assay [1], in assay [2], in assay [3], in [4], in [5] and in assay [6] was “inactive” throughout. Besides, the Potency result in assay [7], in assay [8], in assay [9], in assay [10], in [11] and in assay [12] was “inactive” in each case. Also, the Potency entry in [13], in assay [14] and in assay [15] was “inactive” throughout.

As for `C=C(C)C(=O)OCC(C)O` (stereo not drawn), the Potency entry in assay [1], in assay [2], in assay [3], in assay [4], in assay [5] and in [6] was “inactive” throughout. The Potency result in [7], in assay [8], in assay [9], in assay [10], in assay [11] and in assay [12] was “inactive” throughout. Moreover, the Potency result in assay [13], in [14] and in assay [15] was “inactive” in each case.

`C=C1CC[C@H](O)C/C1=C\C=C1/CCC[C@]2(C)[C@@H]([C@H](C)CCCC(C)C)CC[C@@H]12`: the Potency entry in assay [1], in assay [2], in assay [3], in [4], in assay [5] and in assay [16] was “inactive” in each case. In addition, the Potency entry in assay [6], in assay [7], in [8], in [14] and in [15] was “inactive” throughout. For the same compound, the Potency in assay [10] is 54.4 µM (active); in [11], 11.9 µM (active) and 54 µM (active); in assay [12], 26.6 µM (active) and 24.1 µM (active); in [13] it was 13.3 µM (active) and 15.2 µM (active).

Regarding `Cc1ncc([N+](=O)[O-])n1C`, the Potency result in assay [1], in [2], in assay [3], in assay [4], in [5] and in assay [6] was “inactive” each time. In addition, the Potency entry in [7], in [8], in assay [9], in assay [10], in [11] and in assay [12] was “inactive” each time. Moreover, the Potency result in assay [13], in assay [14] and in assay [15] was “inactive” in each case.

Take `CNNCc1ccc(C(=O)NC(C)C)cc1`: the Potency entry in assay [1], in [2], in [3], in assay [4], in assay [5] and in assay [16] was “inactive” throughout. Besides, the Potency result in assay [6], in [7], in assay [8], in [9], in assay [10] and in assay [11] was “inactive” each time. Besides, the Potency result in [12], in assay [13], in assay [14] and in assay [15] was “inactive” each time.

In the case of `CC(=O)C(=O)O`, the Potency entry in [1], in assay [2], in [3], in assay [4], in [5] and in [16] was “inactive” throughout. Besides, the Potency result in [6], in [7], in [10], in [11], in [12] and in [13] was “inactive” each time. In addition, the Potency entry in assay [14] and in assay [15] was “inactive” in each case.
